# The campaign covered roughly 5,500 compounds. About 2,000 (36%) were called active. Not shown: some 18% with an inconclusive outcome. Some of the results follow. Values without a mark were called inactive. Cut-off read from the data, not from the text of the source: active = normalized growth mostly below about 0.91 (no sharp cut-off); inconclusive = no clear call, values can overlap the other calls; inactive = mostly above about 0.92.
# Test: chemical genetic growth profiling, strain panel (AID 1159580);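 note: tested at 20 µM; growth read once vehicle control cultures reached saturation at 30 °C; 1 = growth at the plate median or of vehicle wells; lower values mean less growth of the strain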
# Conditions: S. cerevisiae deletion strains, growth OD
compound,measurement,setting,value
Nc1ccccc1C(=O)NCCc1ccc(Cl)cc1,normalized growth,"locus YAL013W, strain DEP1, active compounds read low",0.979
same,normalized growth,"locus YBR229C, strain ROT2, active compounds read low",0.949
same,normalized growth,"locus YDL101C, strain DUN1, active compounds read low",0.987
same,normalized growth,"locus YDL134C, strain PPH21, active compounds read low",0.949
same,normalized growth,"locus YDR150W, strain NUM1, active compounds read low",0.916
same,normalized growth,"locus YEL061C, strain CIN8, active compounds read low",0.956
same,normalized growth,"locus YGR078C, strain PAC10, active compounds read low",0.97
same,normalized growth,"locus YHR030C, strain SLT2, active compounds read low",0.773
same,normalized growth,"locus YHR087W, strain rtc3, active compounds read low",0.927
same,normalized growth,"locus YJL187C, strain SWE1, active compounds read low",0.928 (active)
same,normalized growth,"locus YJR043C, strain POL32, active compounds read low",0.964
same,normalized growth,"locus YJR075W, strain HOC1, active compounds read low",0.888 (active)
same,normalized growth,"locus YKL190W, strain CNB1, active compounds read low",0.947
same,normalized growth,"locus YLR039C, strain RIC1, active compounds read low",0.969
same,normalized growth,"locus YLR058C, strain SHM2 (second series), active compounds read low",0.961
same,normalized growth,"locus YLR085C, strain ARP6, active compounds read low",0.832
same,normalized growth,"locus YLR262C, strain YPT6, active compounds read low",0.908
same,normalized growth,"locus YML094W, strain GIM5, active compounds read low",0.938
same,normalized growth,"locus YMR219W, strain ESC1, active compounds read low",0.962
same,normalized growth,"locus YMR263W, strain SAP30, active compounds read low",0.997
same,normalized growth,"locus YNL128W, strain TEP1, active compounds read low",0.993
same,normalized growth,"locus YNL153C, strain GIM3, active compounds read low",0.974
same,normalized growth,"locus YNL298W, strain CLA4 (second series), active compounds read low",0.939
same,normalized growth,"locus YNL322C, strain KRE1, active compounds read low",0.963
same,normalized growth,"locus YNR030W, strain Alg12, active compounds read low",0.942
same,normalized growth,"locus YPL055C, strain LGE1, active compounds read low",1.08
same,normalized growth,"locus YPL241C, strain CIN2, active compounds read low",0.902
same,normalized growth,"locus YPR135W, strain CTF4, active compounds read low",0.767

# From PubChem BioAssay AID1159580 (chemical genetic matrix, 2015)
